# Mot1-301 SUMO – blocks SUMOylation pathway, rescuing yeast Mot1-301 growth | 320,000 compounds, 1% hits | AID 2716 | growth rescue, % at 18.8 µM | S. cerevisiae Mot1-301 growth rescue, ATP luminescence, 38.5C; percent above DMSO median, 100 means doubled;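 active = every valid replicate shows activation above 250% relative to neutral control wells; inactive = the rest, any valid replicate at or below 250%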;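 also: OY570 slx delta 5 strain wells were the positive control but not used for scaling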
# tim10-1 inh – inhibits growth of tim10-1 mutant yeast; inhibition, % at 20 µM; AID 463190; 330,000 compounds, 2.2% hits; S. cerevisiae tim10-1 ts strain growth, BacTiter-Glo, 24 h;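 active = inhibition of at least 40%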;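 also: mutant grown at 25 °C; 0% = DMSO wells with yeast and 100% = wells holding no yeast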
# tim23-1 inh – growth inhibitors of tim23-1 mutant yeast. S. cerevisiae tim23-1 growth, BacTiter-Glo luminescence, 24 h. inhibition, % at 20 µM. 330,000 compounds, 1.3% hits. AID 463212;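 active = growth inhibition of the mutant yeast at or above 50%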;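 also: temperature-sensitive mutant grown at 25 °C; plate controls were DMSO-treated mutant yeast for no effect and medium wells lacking yeast for full effect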
# PfHsp90 set2 – growth inhibition of yeast expressing Plasmodium Hsp90; S. cerevisiae expressing PfHsp90, BacTiter-Glo ATP, 48 h; yeast lacking PDR1 and PDR3 efflux regulators; inhibition, % at 9.4 µM; 310,000 compounds, 0.32% hits; AID 504621;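 active = every replicate shows inhibition above about 80%, whatever the replicate mean, limit read from the data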;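 also: 0% = DMSO neutral controls and 100% = 20 µM radicicol positive controls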
# TIM10 inh – TIM10 yeast growth inhibition | AID 463195 | inhibition, % at 10 µM | 330,000 compounds, 1.4% hits | S. cerevisiae TIM10 strain growth, BacTiter-Glo luminescence, 24 h;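 active = inhibition of 40% or more at the single tested concentration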;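 also: wild-type TIM10 isogenic control strain grown at permissive 25 °C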
# tim10-1 conf – tim10-1 yeast growth inhibition, confirmed; S. cerevisiae tim10-1 ts strain growth, BacTiter-Glo, 24 h; shares compounds with tim10-1 inh; inhibition, % at 20 µM; AID 463213; 7,400 compounds, 56% hits;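 active = inhibition of yeast growth at or above a set limit in either of two repeat tests at 20 µM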;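 also: tim10-1 mutant grown at permissive 25 °C to find synthetic lethal compounds; 0% = DMSO yeast wells and 100% = medium wells without yeast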
# * marks the source's active call; other numbers are inactive results; . = no result shown. A selection: hits, their analogues and other compounds. The true share with any hit is near 4.4%.
SMILES,Mot1-301 SUMO,tim10-1 inh,tim23-1 inh,PfHsp90 set2,TIM10 inh,tim10-1 conf
Cn1c2ccccc2c(=O)c2cc(C#CC3(O)CCCCC3)ccc21,-34,44*,-3,0,-7,39*
CN(Cc1ccccc1)C(=O)c1ccc(NC(=O)c2ccccc2)cc1,-8,17,29,-4,28,.
COc1ccc(/C=C(\C#N)C(=O)N=CN(C)C)cc1,12,20,14,15,8,.
O=C(Nc1cccc(S(=O)(=O)N2CCOCC2)c1)c1ccc2ccccc2n1,-2,27,46,-17,22,.
CCC1(c2ccccc2)NC(=O)N(CC(=O)Nc2ccc3c(C)cc(=O)oc3c2)C1=O (centres undefined),8,3,7,-5,5,.
CC(C)CC1Nc2ncnc(N3CCCCC3)c2N(Cc2ccc(Br)cc2)C1=O (centres undefined),-6,41*,37,-41,38,32*
CCc1nc2ccc(C(=O)NCCc3ccc(OC)cc3)cc2nc1CC,10,40*,36,-37,1,11
CCOC(=O)N1CCN(C(=O)c2ccc(OC)cc2)CC1,-2,8,-5,-11,15,.
Cc1cc2nc(-c3ccc4c(c3)CCC4)ccn2n1,.,41*,19,-15,-23,20
CC(C)c1cc(-c2cc(C(=O)NCc3ccccc3)on2)nc(NCC2CC2)n1,-25,44*,48,-31,16,29
Cc1ccccc1CNC(=O)C(=O)NCCC1CCCCN1S(=O)(=O)c1cccs1 (centres undefined),9,29,18,35,11,.
O=C1Nc2cc(C(=O)N3CCN(c4ccccn4)CC3)ccc2S/C1=C\c1ccccc1,6,42*,42,-8,30,-8
CCc1ccc(-c2cc(C)no2)cc1S(=O)(=O)NCc1ccccc1OC,-13,41*,30,18,-5,7
O=C(COc1ccc(S(=O)(=O)N2CCOCC2)cc1)NC1CC1,-2,15,11,36,-10,.
CCc1nc2sc3c(c2c(=S)[nH]1)CC(C)(C)OC3,.,16,6,0,16,.
COc1ccc(/C(N)=N/OC(=O)c2ccc(Br)o2)cc1,-3,17,-17,-25,-5,.
CCc1cc2c(C)cc(=O)oc2cc1OC(=O)C1CCCN1C(=O)OC(C)(C)C (centres undefined),51,46*,3,.,23,21
CC(C)n1cnnc1SCC(=O)Nc1cccc(S(=O)(=O)N(C)c2ccccc2)c1,6,2,2,10,2,.
Oc1ccccc1-c1csc(-c2ccccc2)n1,27,46*,19,5,12,37*
CC(=O)N1CCN(C(=O)c2cc3ccccc3o2)CC1,-7,-19,1,-9,-11,.
N/C(=N\OC(=O)CCCOc1ccccc1)c1cccc([N+](=O)[O-])c1,-2,55*,32,32,26,46*
CSc1nsc(/C=C/Nc2ccc(O)cc2C)c1C#N,15,46*,27,-5,18,21
Cc1cccc(N2C(=O)CN(Cc3sccc3C)C2=S)c1,19,21,40,-17,31,.
Cc1ccc(CNC(=O)CN(C)S(=O)(=O)c2ccc(F)cc2)cc1,-3,8,17,-6,-6,.
O=C(CCN1C(=O)S/C(=C\c2ccccc2)C1=O)N1CCCCC1,-27,44*,38,11,8,39*
SMILES,Mot1-301 SUMO,tim10-1 inh,tim23-1 inh,PfHsp90 set2,TIM10 inh,tim10-1 conf
CCn1cc(C(c2ccccc2)C(C(C)=O)[N+](=O)[O-])c2ccccc21 (centres undefined),-25,31,26,-13,13,.
O=c1[nH][nH]c(-c2ccccc2O)c1C(C[N+](=O)[O-])c1ccccc1 (centres undefined),25,45*,42,12,36,31
CCOC(=O)/C(=C/c1ccc(Cl)cc1)NC(=O)c1ccco1,16,40*,29,-4,-7,18
O=S(=O)(c1ccc(Cl)cc1)N1CCC2(CC1)OCCN2S(=O)(=O)c1cccs1,.,48*,27,-8,-3,29*
NC1(C#Cc2ccc3c(=O)c4ccccc4sc3c2)CCCCC1,82,5,36,-16,35,.
Cc1cccc(NC(=S)Nc2cccc(C(F)(F)F)c2)n1,192,20,35,-35,8,.
COC(=O)c1nc(NNC(=O)c2ccccc2)sc1-c1ccccc1,2,23,6,-24,8,.
N#Cc1nc(-c2cccs2)oc1NCc1ccco1,39,23,15,-58,-9,.
O=C1CC(Sc2nnc(-c3ccccc3)o2)C(=O)N1c1ccccc1 (centres undefined),62,51*,38,26,36,51*
O=C(CCCN1C(=O)C(c2ccccc2)Oc2cccnc21)Nc1ccccc1Cl (centres undefined),28,40,36,15,-4,.
COC(=O)c1cccc2c1-c1ccccc1/C2=N\NC(N)=O,-7,40*,12,-15,23,12
O=C(/C=C/Nc1ccccc1Oc1ccccc1)c1ccco1,-17,43*,29,6,23,16
CCOC(=O)c1ccc(NC(=S)NCCc2ccccc2)cc1,4,41*,46,-21,36,20
Fc1ccc(Nc2ccc3ccccc3n2)c(F)c1,-18,21,33,-7,27,.
O=C(Nc1ccc(F)c(Cl)c1)C1CCCC1,21,6,33,.,2,.
Cn1c(N)c(C(=O)COC(=O)CNC(=O)c2ccccc2Cl)c(=O)n(C)c1=O,-16,12,6,-4,8,.
CCOc1cccc(-c2nn3c(-c4ccco4)nnc3s2)c1,-19,42*,13,15,26,25
COc1ccc(Cl)cc1C(=O)NNC(=O)COC(=O)CCN=C1NS(=O)(=O)c2ccccc21,-2,1,9,.,1,.
O=C(NC(=S)Nc1ncc(Br)cc1Br)c1cncc(Br)c1,2,40*,36,6,34,22
COc1ccc(C/C(C)=N/NC(=S)Nc2ccc(C(C)C)cc2)cc1,312,40*,34,-29,10,25
Cc1cccc2c1N(CCOc1ccc(C(C)(C)C)cc1)C(=O)C2=O,4,46*,43,-25,28,33*
